Measured values reported in PubChem BioAssay AID1851 (National Center for Advancing Translational Sciences (NCATS), 2009).
The whole screen tested about 16,000 compounds, of which about 2,600 (16%) were called active. About 20% were inconclusive and are not listed. Calls come from the whole dose curve; as a rule, active = well fitted curve in the direction sought with a large enough effect; inconclusive = small, poorly fitted or top-dose-only effect, or effect the other way; inactive = no such curve, though single readings can be large or run the other way. Only a sample is shown.

Each compound was assayed against Cytochrome P450 2D6 (Homo sapiens) (UniProt P10635) (assay: Cytochrome panel assay with activity outcomes). Conditions: recombinant CYP, pro-luciferin dealkylation, luminescence, p450-cyp2d6; series mostly up to 57.1 µM; activity, negative = inhibition: at the top concentration.
Sequence of Cytochrome P450 2D6 (Homo sapiens) (P10635 whole entry, looked up): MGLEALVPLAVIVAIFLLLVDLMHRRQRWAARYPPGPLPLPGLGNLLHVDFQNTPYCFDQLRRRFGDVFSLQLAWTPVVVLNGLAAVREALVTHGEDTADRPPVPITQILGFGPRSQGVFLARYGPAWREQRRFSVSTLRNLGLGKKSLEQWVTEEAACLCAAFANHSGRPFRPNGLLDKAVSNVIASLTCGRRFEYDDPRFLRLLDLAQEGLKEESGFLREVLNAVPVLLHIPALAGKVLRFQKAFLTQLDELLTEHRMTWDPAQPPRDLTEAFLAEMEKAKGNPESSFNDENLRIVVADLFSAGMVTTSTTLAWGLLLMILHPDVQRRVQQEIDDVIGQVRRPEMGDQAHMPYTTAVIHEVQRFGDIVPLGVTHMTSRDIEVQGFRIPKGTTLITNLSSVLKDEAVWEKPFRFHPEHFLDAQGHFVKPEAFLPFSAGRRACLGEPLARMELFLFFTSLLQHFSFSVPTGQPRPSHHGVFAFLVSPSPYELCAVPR
% is set by controls: 0 for no effect and ±100 for the full control effect.

Row | SMILES | activity, negative = inhibition | AC50
1 | CC1(C)CC(NCc2ccc3c(c2)OCO3)CCO1 (centres undefined) | – | 0.631 µM (active)
2 | CCn1c(C)nc2c1C(=O)c1ccccc1C2=O | -24.8% (inactive) | –
3 | CCN(CC)CCOC(=O)C(c1ccccc1)c1ccccc1 | – | 5.01 µM (active)
4 | CCOc1ccc(CNC(=O)C2CC(=O)N(C3CCCC3)C2)cc1OC (centres undefined) | -1.57% (inactive) | –
5 | CC(C)NC(=O)N1CCCC2(CCN(C(=O)c3cccn3C)CC2)C1 | -1.09% (inactive) | –
6 | O=C(NC1CCCC1)C(c1ccsc1)N(Cc1ccccc1)C(=O)Cc1cccs1 (centres undefined) | – | 12.6 µM (active)
7 | O=C1O[C@H](CN2CCOCC2)CN1/N=C\c1ccc([N+](=O)[O-])o1 | -18.9% [at 25.6 µM] (inactive) | –
8 | O=C1CC(c2ccc(F)cc2)Cc2nc(NCC3CCCO3)ncc21 (centres undefined) | -15.2% (inactive) | –
9 | Cc1nn(-c2ccc(F)cc2)c(Cl)c1/C=C(\CCC(=O)O)c1nc2ccccc2s1 | -5.38% (inactive) | –
10 | N#Cc1c(NC(=O)CCC(=O)O)ccc2ccccc12 | 7.11% [at 11.4 µM] (inactive) | –
11 | Cc1[nH]n2c(=O)c(C#N)c(-c3ccccc3)nc2c1-c1ccccc1 | 1.51% (inactive) | –
12 | Fc1ccc(-c2csc(N3CCC(c4ccccc4)C3)n2)cc1 (centres undefined) | -23.2% (inactive) | –
13 | CCOc1cc(/C=N/n2cnnc2)c(Br)cc1O | 0.114% (inactive) | –
14 | COc1cccc(C2=NOC(C(=O)NCc3ccccc3)C2)c1 (centres undefined) | – | 12.6 µM (active)
15 | c1ccc(SCc2nc3ccccc3[nH]2)cc1 | – | 10 µM (active)
16 | COc1cc(/C=N/NC(=O)c2cccnc2)ccc1OC(=O)c1ccc2c(c1)OCO2 | 10.4% (inactive) | –
17 | CCNS(=O)(=O)c1ccc(NC(=O)c2cc(C(F)(F)F)nn2C)cc1 | 5.15% (inactive) | –
18 | C1CCC(C(C[C@@H]2CCCCN2)C2CCCCC2)CC1 | – | 0.501 µM (active)
19 | NC(Cc1ccccc1)=NCC(=O)O | 9.41% [at 11.4 µM] (inactive) | –
20 | Cc1ccc(-n2ncc(N(C)C)c(Cl)c2=O)cc1 | -14.8% (inactive) | –
21 | CCCCNCCOCCOc1ccc(C)cc1[N+](=O)[O-] | – | 2 µM (active)
22 | CN(C)S(=O)(=O)Oc1cccc(C(=O)Nc2ccccc2Cl)c1 | -10.3% (inactive) | –
23 | COc1ccc(NC(=O)c2cc(-c3cccnc3)nc3ccc(C)cc23)cc1OC | 8.76% (inactive) | –
24 | CCOC(=O)c1ccc(-c2ccc(CO)o2)cc1 | -15% (inactive) | –
25 | COc1cccc(Nc2ncc3nc(C)c(=O)n(C4CC4)c3n2)c1 | 5.12% (inactive) | –
26 | CCCCCSc1nnc(C)c(=O)[nH]1 | 9.5% (inactive) | –

Row | SMILES | activity, negative = inhibition | AC50
27 | COCCCNC(=O)C1CC(=O)N(CCc2ccc(OC)c(OC)c2)C1 (centres undefined) | 10.7% (inactive) | –
28 | Nc1nc2c(C(=O)NCc3cccs3)nnn2c2cccc(Cl)c12 | 6.61% [at 11.4 µM] (inactive) | –
29 | CCn1c(C)c(C)c2cc(C(=O)Nc3cccc(Cl)c3)ccc21 | -26.9% (inactive) | –
30 | COc1ccc(NC(=S)N(CCc2nc3cc(C)c(C)cc3[nH]2)Cc2cccnc2)cc1 | – | 11.2 µM (active)
31 | COc1ccc(-n2c(=S)[nH]c3cc(C(=O)NCCCN4CCCC4=O)ccc3c2=O)cc1 | -6.32% (inactive) | –
32 | CN(c1ccc(C(=O)NC2CC3CCC2C3)cc1)S(C)(=O)=O (centres undefined) | 27.3% (inactive) | –
33 | CC1CN(C(=S)NC(=O)c2ccc([N+](=O)[O-])cc2)CC(C)O1 (centres undefined) | -6% (inactive) | –
34 | COC(=O)c1[nH]c2cc(OC)ccc2c1NC(=O)CCN1CCSCC1 | -12.3% (inactive) | –
35 | COc1ccc(-n2cccc2C=O)cc1OC | 26% (inactive) | –
36 | COc1cc2c(cc1OC)C(c1ccc(N)cc1)=NNC(=O)C2 | -7.94% (inactive) | –
37 | Clc1ccccc1-c1nc(NCc2cccnc2)c2ccccc2n1 | – | 20 µM (active)
38 | CCOC(=O)CC1C(=O)NCCN1S(=O)(=O)c1ccc(Cl)c(Cl)c1 (centres undefined) | -2.03% (inactive) | –
39 | Cc1nn2c(C)nc3sc4c(c3c2nc1=O)CC(C)(C)OC4 | -14% (inactive) | –
40 | COc1ccc(NC(=O)C2c3cc(OC)c(OC)cc3C(=O)N(C)C2c2cccnc2)cc1OC (centres undefined) | -3% (inactive) | –
41 | CCOC(=O)Cc1c(C)nc2c(C#N)c[nH]n2c1=O | 0.121% (inactive) | –
42 | NS(=O)(=O)c1ccc(NCc2ccccc2OCc2ccccc2F)cc1 | – | 15.8 µM (active)
43 | CC(C)(C)NC(=O)Cn1cnc([N+](=O)[O-])n1 | -7.65% (inactive) | –
44 | C=C[C@@]1(C)CC(=O)[C@@]2(O)[C@@]3(C)[C@@H](O)CCC(C)(C)[C@@H]3[C@H](OC(=O)CCN(C)C)[C@H](OC(C)=O)[C@@]2(C)O1 | -4.44% (inactive) | –
45 | CCCNC(=O)OC[C@@H]1O[C@H](CCO/N=C\[C@@H](C)[C@H](OCc2ccccc2)C(C)C)C=C[C@@H]1Oc1ccc(OC)cc1 | -8.99% [at 11.4 µM] (inactive) | –
46 | Cc1cc(C)c2nc3c(c([C@H](O)[C@@H]4CCCCN4)c2c1)CC/C3=C/c1ccc(Cl)cc1 | 0.19% [at 11.4 µM] (inactive) | –
47 | CN1CCN(c2ncc3ncc(=O)n(Cc4cccs4)c3n2)CC1 | -10.8% (inactive) | –
48 | O=C(NC(=S)Nc1cccc(Cl)c1N1CCCCC1)c1ccco1 | -24.3% (inactive) | –
49 | CCOC(=O)c1cnc(-c2ccccc2)nc1Oc1ccccc1 | 3.05% (inactive) | –
50 | COC(=O)[C@@H]1C[C@H]1[C@@H](NC(=O)c1cc(C)nn1C)c1ccccc1 | – | 12.6 µM (active)
51 | Cc1cc(NC(=O)c2nn(C)c(C)c2[N+](=O)[O-])no1 | 14.3% (inactive) | –
52 | Cc1ccc(NC(=O)NCCCc2ccccc2)cc1 | -26.1% (inactive) | –

Row | SMILES | activity, negative = inhibition | AC50
53 | CCC(C)(C)n1nnnc1C(C(C)C)N(CCCO)Cc1cc2cc(C)ccc2[nH]c1=O (centres undefined) | -18.4% (inactive) | –
54 | CCOc1cccc(/C(O)=C2/C(=O)C(=O)N(Cc3cccnc3)C2c2ccco2)c1 (centres undefined) | 7.28% (inactive) | –
55 | COc1ccc(NC(=O)N2CCCC3(CCN(S(C)(=O)=O)CC3)C2)cc1 | -0.845% (inactive) | –
56 | CCCC[P+](CCCC)(CCCC)Cc1ccc(NC(=O)[C@@H](Cc2ccc3ccccc3c2)NC(=NC2CCCCC2)NC2CCCCC2)cc1 | 15.3% (inactive) | –
57 | Cc1noc(C)c1-c1nc(Nc2ccccc2)c2ccccc2n1 | 6.91% (inactive) | –
58 | CCCCCC(=O)O[C@H](CC(=O)O)C[N+](C)(C)C | -11.7% (inactive) | –
59 | COc1ccc(CNC(=O)c2csc(Cc3ccc(OC)cc3)n2)cc1 | -26.3% (inactive) | –
60 | CC(C)OC(=O)CC12CN(C)CC(CC(=O)OC(C)C)(CN(C)C1)C2=O | – | 2.51 µM (active)
61 | CC(C)Cn1c(=O)n(C)c(=O)c2[nH]cnc21 | -4.45% (inactive) | –
62 | CN1CCN(c2ncc3nc(-c4cn(C)c5ccccc45)c(=O)n(C)c3n2)CC1 | 11.6% (inactive) | –
63 | CC(=O)N1CCC2(CCN(Cc3ccncc3)CC2)CC1 | -7.43% (inactive) | –
64 | Cc1nnsc1SCC(=O)O | 16.2% (inactive) | –
65 | Nc1c(C(=O)NCc2ccccc2)sc2nc3c(cc12)C(=O)CCC3 | -3.99% (inactive) | –
66 | COC(=O)[C@@]1(Cc2ccc(F)cc2)[C@H]2c3cc(C(=O)N(C)C)n(Cc4c(CO)[nH]cc(C)c4=O)c3C[C@H]2CN1C(=O)c1ccccc1 | – | 15.8 µM (active)
67 | COC(=O)c1ccc(OCC2c3cc(OC)c(OC)cc3CCN2C(=O)C2CC2)cc1 (centres undefined) | -12.4% (inactive) | –
68 | O=C(NNC(=S)NCc1ccco1)c1ccc(Cl)s1 | -15.8% (inactive) | –
69 | O=C(c1cc(-c2ccco2)on1)N1CCOCC1 | -7.84% (inactive) | –
70 | C/C(=N\NC(N)=O)c1ccc(Cl)cc1 | -3.5% (inactive) | –
71 | CCCCNC(=O)C1CC(=O)N(CCC(C)C)C1 (centres undefined) | 0.785% (inactive) | –
72 | COc1ccc(CNC(=O)C(c2ccc(C)cc2)N(Cc2cccs2)C(=O)c2ccc3c(c2)OCCO3)cc1 (centres undefined) | -10.3% (inactive) | –
73 | COc1cccc(-c2cncnc2N(C)Cc2ccco2)c1 | – | 12.6 µM (active)
74 | CC(C(=O)NC1CCCC1)N(C(=O)c1ccc(-c2ccccc2)[nH]1)c1ccccc1F (centres undefined) | -20.3% (inactive) | –
75 | Nc1ccn([C@H]2O[C@@H](COP(=O)(O)O)[C@@H](O)[C@H]2O)c(=O)n1 | 0.248% [at 11.4 µM] (inactive) | –
76 | C[N+]1(CCOc2ccc([N+](=O)[O-])cc2)CCOCC1 | -9.46% (inactive) | –
77 | CC1(C)C2([N+](=O)[O-])CN3CC1([N+](=O)[O-])CN(C2)C31CCCC1 | -6.83% (inactive) | –
78 | COc1ncc2nc(-c3ccccc3)c(=O)n(-c3ccccc3)c2n1 | -11.6% (inactive) | –

Row | SMILES | activity, negative = inhibition | AC50
79 | CCCn1nnnc1-c1cccc(Cl)c1 | 20.1% (inactive) | –
80 | COc1cccc(C(C#N)N2N=C(C)CC2(C)C)c1O (centres undefined) | -3.53% (inactive) | –
81 | CC1CN(C(=O)CN2C(=O)NC3(CCCCCC3)C2=O)CC(C)O1 (centres undefined) | -5.42% (inactive) | –
82 | COc1ccc(C(=O)NC(=S)NC(C)C)cc1Br | -8.27% (inactive) | –
83 | Cc1ccc(-c2ccc(CCC(=O)O)n2CC2CCCO2)cc1 (centres undefined) | -24.3% (inactive) | –
84 | O=S(=O)(Nc1cccnc1Cl)c1ccc2c(c1)OCCO2 | 0.444% (inactive) | –
85 | CCC(=O)Nc1nnc(C(C)(C)C)s1 | 1.82% (inactive) | –
86 | C[C@@H](Cc1cccc(C(F)(F)F)c1)NCCOC(=O)c1ccccc1 | – | 0.0158 µM (active)
87 | CC1=CC(C)(C)N(C)C(=O)N1c1ccc(Cl)cc1 | -5.24% (inactive) | –
88 | Cc1nn(S(=O)(=O)c2cccs2)c(C)c1Sc1ccc([N+](=O)[O-])cc1 | – | 2.24 µM (active)
89 | C[C@H](CN(C)C)C(=O)c1ccccc1C(=O)O | 9.39% [at 11.4 µM] (inactive) | –
90 | Cc1nc(-n2[nH]c3c(c2=O)CCCC3)[nH]c(=O)c1Cc1ccccc1 | 17.8% (inactive) | –
91 | CCN(CC)c1cc(C)c2cc(NC(=O)CNC(C)=O)ccc2n1 | -22.7% (inactive) | –
92 | CCCOC(=O)c1c(-c2ccccc2)nc(CC)c(C(=O)SCC)c1CCC | -2.88% (inactive) | –
93 | C#CCCCO/N=C1/C[C@@H](O)[C@@H](O)[C@@H]2[C@@H]3C(=O)N([C@@H](C)c4ccccc4)C(=O)[C@H]3CC[C@@H]12 | -9.9% [at 11.4 µM] (inactive) | –
94 | COc1cccc(-c2nccc(NCc3cccc(C)c3)n2)c1 | – | 10 µM (active)
95 | CCc1ccc(N2C(=O)/C(=C/c3cccs3)N(CC(=O)OC)C2=S)cc1 | – | 0.794 µM (active)
96 | c1cnc(Nc2nc(-c3ccc4ccccc4c3)cs2)nc1 | -6.94% (inactive) | –
97 | O=S1(=O)N[C@H]2CC[C@@H]3NS(=O)(=O)N[C@H]4CC[C@H](N1)N4S(=O)(=O)N23 | 12.7% [at 11.4 µM] (inactive) | –
98 | COC(=O)C1CSC(C(=O)OC)N1C(=O)Nc1ccccc1 (centres undefined) | 27.1% (inactive) | –
99 | COC(=O)c1ccccc1N/C=C1\CCc2c(c(C)nn2-c2ccccn2)C1=O | 2.73% (inactive) | –
100 | CC(C)COc1ccc(C(=O)Nc2scc(-c3ccc(Cl)cc3Cl)c2C(N)=O)cc1 | -3.75% (inactive) | –
101 | CCCCN1C(=O)CC(Sc2ccccc2C(=O)O)C1=O (centres undefined) | 6.44% (inactive) | –
102 | Cc1cccc(CNc2ncnc3ccc(-c4c(C)noc4C)cc23)c1 | – | 15.8 µM (active)
103 | COc1ccccc1-c1cc(NCc2ccccc2)ncn1 | – | 20 µM (active)
104 | Cc1cc(C(=O)CC#N)c(C)n1CC(F)(F)F | 8.26% (inactive) | –
